According to PubChem BioAssay AID2283125 (EPA ToxCast):
Inconclusive results are not listed. Active and inactive are the calls of the source. How the source made its calls: active means hit-call score of the fitted dose curve at least 0.9, where 1 is the maximum; inconclusive means response in the unintended direction; inactive means score below 0.9.

Target: Tyrosine-protein kinase ABL1 (Homo sapiens) (UniProt P00519)
Assay: NVS_ENZ_hAbl: NovaScreen (NVS) Enzymatic Assay for human ABL proto-oncogene 1, non-receptor tyrosine kinase
Description: NVS_ENZ_hAbl is a biochemical, single-readout assay that uses extracted gene-proteins in a cell-free assay. Measurements were taken 1 hour after chemical dosing in a 96-well plate.NVS_ENZ_hAbl is one of one assay component(s) measured or calculated from the NVS_ENZ_hAbl assay. It is designed to make measurements of enzyme activity, a form of enzyme reporter, as detected with fluorescence intensity signals by Fluorescence and electrophoretic mobility shift technology.Data from the assay component NVS_ENZ_hAbl was analyzed into 1 assay endpoint. This assay endpoint, NVS_ENZ_hAbl, was analyzed in the positive analysis fitting direction relative to DMSO as the negative control and baseline of activity. Using a type of enzyme reporter, loss-of-signal activity can be used to understand changes in the enzymatic activity as they relate to the gene ABL1. Furthermore, this assay endpoint can be referred to as a primary readout, because this assay has produced multiple assay endpoints where this one serves a enzymatic activity function. To generalize the intended target to other relatable targets, this assay endpoint is annotated to the kinase intended target family, where the subfamily is non-receptor tyrosine kinase. […]

Tyrosine-protein kinase ABL1 (Homo sapiens), sequence (P00519 whole entry, looked up): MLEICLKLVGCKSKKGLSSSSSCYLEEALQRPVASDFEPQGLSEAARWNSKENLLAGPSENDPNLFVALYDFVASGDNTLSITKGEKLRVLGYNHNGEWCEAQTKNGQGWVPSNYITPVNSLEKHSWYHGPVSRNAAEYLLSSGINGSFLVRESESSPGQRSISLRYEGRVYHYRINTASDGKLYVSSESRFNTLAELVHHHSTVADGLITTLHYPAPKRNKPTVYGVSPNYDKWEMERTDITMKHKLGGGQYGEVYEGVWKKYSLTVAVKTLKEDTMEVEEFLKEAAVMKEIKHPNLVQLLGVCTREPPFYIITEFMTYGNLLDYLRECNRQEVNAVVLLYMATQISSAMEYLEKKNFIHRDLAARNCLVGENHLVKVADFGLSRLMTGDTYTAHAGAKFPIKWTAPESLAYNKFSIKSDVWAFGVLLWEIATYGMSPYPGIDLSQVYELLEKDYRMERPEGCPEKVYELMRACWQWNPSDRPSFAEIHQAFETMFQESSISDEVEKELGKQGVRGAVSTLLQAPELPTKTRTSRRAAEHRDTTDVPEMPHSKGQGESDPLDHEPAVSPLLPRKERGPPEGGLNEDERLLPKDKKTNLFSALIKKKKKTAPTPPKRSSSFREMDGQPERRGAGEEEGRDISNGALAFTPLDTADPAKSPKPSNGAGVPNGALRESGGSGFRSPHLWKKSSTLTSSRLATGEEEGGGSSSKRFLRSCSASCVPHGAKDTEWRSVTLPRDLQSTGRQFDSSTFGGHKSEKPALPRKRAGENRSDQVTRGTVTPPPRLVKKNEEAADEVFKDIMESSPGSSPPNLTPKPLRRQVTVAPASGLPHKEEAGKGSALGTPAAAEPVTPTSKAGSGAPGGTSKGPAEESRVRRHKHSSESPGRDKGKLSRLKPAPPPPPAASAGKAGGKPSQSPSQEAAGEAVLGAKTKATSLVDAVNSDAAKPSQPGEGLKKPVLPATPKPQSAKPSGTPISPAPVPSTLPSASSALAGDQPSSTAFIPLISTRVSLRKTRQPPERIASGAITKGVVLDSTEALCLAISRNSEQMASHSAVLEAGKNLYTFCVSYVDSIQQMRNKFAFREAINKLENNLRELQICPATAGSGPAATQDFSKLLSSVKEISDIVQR

| Structure (SMILES) | outcome |
| --- | --- |
| O=C(Nc1ccc([N+](=O)[O-])cc1Cl)c1cc(Cl)ccc1O | inactive |
| c1ccc2[nH]c(-c3cscn3)nc2c1 | inactive |
